From PubChem BioAssay (NCATS) come the findings set out here.

Test [1] has as its system CRL-7250. In words: Cytotoxic Profiling of Annotated Libraries Using Quantitative High-Throughput Screening (AID 1296008). Further: potency means the concentration at half of the fitted maximal effect. On max response: on the % scale 0 is the no-effect control and ±100 the full control effect. Particulars: Five cell lines viability, CellTiter-Glo ATP luminescence, 48-72 h; max response: active compounds read low. In short, it runs like this:
(§1)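 Compounds were pin-transferred onto cells and incubated 48 or 72 hr at 37 degree Celsius, 95% humidity. CellTiter-Glo was added, plates sat 10 min at room temperature, then ATP-coupled luminescence was imaged as the viability read-out.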

In test [2] the test system is HEK293. Described as above. The following applies: Five cell lines viability, CellTiter-Glo ATP luminescence, 48-72 h; max response: active compounds read low. In short, it runs like this:
as §1

Test [3] concerns HaCat. The test is described as above. The following applies: Five cell lines viability, CellTiter-Glo ATP luminescence, 48-72 h; max response: active compounds read low. An outline of the steps:
as §1
Background: ATP-based viability assays read luminescence as a measure of living cells.

Test [4] has as its system KB-3-1. Described as above. The following applies: Five cell lines viability, CellTiter-Glo ATP luminescence, 48-72 h; max response: active compounds read low. In short, it runs like this:
as §1

Test [5] relates to NIH3T3. The test is described as above. The following applies: Five cell lines viability, CellTiter-Glo ATP luminescence, 48-72 h; max response: active compounds read low. An outline of the steps:
as §1

The subject of test [6] is HACAT. Kind of test: qHTS assay to identify novel small-molecules to repurpose for Merkel cell carcinoma treatment (AID 1296009). Particulars: MCC and control cell lines, CellTiter-Glo viability, 72 h; at 44.8 µM (top of the series) unless noted. In short, it runs like this: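 Luminescence from CellTiter-Glo, read 10 min after addition at room temperature, reported viability following a 72 hr, 37 degree celsius treatment with NPC or MIPE compounds in titration; values normalized to plate controls.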
In general terms: Quantitative high-throughput screening tests each substance at several concentrations.

Several values for one entry are separate records, joined by “and”; a condition that tells them apart may be missing. Equal values may be shown once. Records with an inconclusive call do not appear. A number with no mark means an inactive call. Activity calls are given as the source filed them. The call rests on the fitted dose curve; in most records, active means well fitted inhibition curve with a large enough effect; inconclusive means small, poorly fitted or top-dose-only effect; inactive means flat fitted curve, though single readings scatter.
Further: nearly all actives have a fitted effect of over 60% in size.

Consider `COc1ccc([C@@H]2Sc3ccccc3NC(=O)[C@@H]2O)cc1`, for which the max response in test [1] was -22.1%.
For `CC(=O)[C@H]1CC[C@H]2[C@@H]3C=CC4=CC(=O)CC[C@@]4(C)[C@@H]3CC[C@]12C`, the max response is -2.73% and 1.98% in test [1]; -2.74% in test [2]; -26.7% in test [3]; -2.29% in test [4]; -20.6% and 1.55% in test [5]. The result in test [3] and in test [6] was inactive.
Turning to `O=C(O)Cc1ccc(OCCNC[C@H](O)c2ccccc2)cc1`, the compound was called inactive in test [1]. Moreover, the max response in test [2] was -3.07%; in test [3], 2.67%; in test [4], -1.64%; in test [5] it was 0.971%.
Regarding `CCOC(=O)N1CCC(Nc2ccc(Cl)cc2N)CC1`, the max response in test [1] was 2.37%; in test [2], -13.9%; in test [3] it was -14.7%.
Regarding `CC(=O)CC/C=C(\C)CC/C=C(\C)CC/C=C(\C)CCC=C(C)C`, the outcome in test [1] and in test [2] was inactive. In addition, the max response was -9.87% in test [3], -13.4% in test [4] and -3.99% in test [5].
On to `COc1cc(NS(=O)(=O)c2ccc(N)cc2)nc(C)n1`, for which the max response in test [1] was -6.73%; in test [3], -7.5%; in test [5] it was 4.73%. The compound was classed as inactive in test [2] and in test [4].
With `O=C(O)c1ccccc1S`, the max response is -0.928% in test [1]; 0.0683% in test [2]; 1.95% in test [3]; -5.69% in test [4]; 1.26% in test [5].
Turning to `CCCCC(CC)COC(=O)c1ccccc1C(=O)O` (configuration not stated), the max response in test [1] is -9.5%; in test [3] it was -1.62%; in test [4] it was -15.1%; in test [5], -2.08%. In addition, the compound was classed as inactive in test [2].
With `OC(CCCN1CCCCC1)(c1ccccc1)c1ccccc1`, the max response in test [1] was -11.1%; in test [2] it was -39.9%; in test [3], -16%; in test [4] it was -5.63%; in test [5], -14.5%.
Regarding `O=C(CO)[C@@H](O)[C@H](O)[C@@H](O)CO`, the call in test [1], in test [2] and in test [5] was inactive. Further, the max response in test [3] was 3.88%; in test [4] it was -7.71%.
For the compound `CC(=O)OCC(=O)[C@@]1(O)CCC2C3CCC4=CC(=O)CC[C@]4(C)C3[C@@H](O)C[C@@]21C` (some centres not stated), the outcome in test [1] was inactive. Moreover, the max response in test [2] is 2.9%; in test [3], 3.13%; in test [4], 0.5%; in test [5], 0.645%.
For the compound `N[C@@H](Cc1cc(I)c(O)c(I)c1)C(=O)O`, the max response in test [1] is 1.61%; in test [2], -5.41%; in test [3] it was 4.36%; in test [4], -0.833%; in test [5], -12.4%.
On to `C1N2CN3CN1CN(C2)C3`, for which the compound was called inactive in test [1] and in test [2]. In addition, the values for the max response in test [3], in test [4] and in test [5] were -1.63%, -1.26% and -2.39%, respectively.
In the case of `CCCCCC1Nc2cc(C(F)(F)F)c(S(N)(=O)=O)cc2S(=O)(=O)N1` (configuration not stated), the max response in test [1] is -8.64%; in test [2], -4.59%; in test [3], -13.3%; in test [4], -12.8%. In test [5], the outcome was inactive.
With `CN(CC1(C)CCCO1)S(=O)(=O)c1ccc(Cl)c(S(N)(=O)=O)c1` (configuration not stated), the max response in test [1] is 1.85%; in test [2] it was -6.48%; in test [3], -20.1%. Moreover, in test [4], the compound was called inactive.
For `CCC(=O)O[C@H]1[C@H](O[C@@H]2[C@@H](C)[C@H](O[C@H]3C[C@@](C)(OC)[C@@H](O)[C@H](C)O3)[C@@H](C)C(=O)O[C@H](CC)[C@@](C)(O)[C@H](O)[C@@H](C)C(=O)[C@H](C)C[C@@]2(C)O)O[C@H](C)C[C@@H]1N(C)C`, the max response is 0.377% in test [1], 0.29% in test [3], 2.69% in test [4] and 1.01% in test [5]. Also, the compound was called inactive in test [2].
As for `COc1cc(C(=O)OC(COCCC(C)C)CN2CCOCC2)cc(OC)c1OC` (configuration not stated), the max response is -2.39% in test [1], -1.64% in test [3] and 3.87% in test [5]. Further, the compound was called inactive in test [2] and in test [4].
Consider `C[C@@H](O[C@H]1OCCN(Cc2n[nH]c(=O)[nH]2)[C@H]1c1ccc(F)cc1)c1cc(C(F)(F)F)cc(C(F)(F)F)c1`, for which the max response in test [1] is 4.27%.
On to `C1=CC2C3C=CC(C3)C2C1` (configuration not stated), for which the compound was classed as inactive in test [1] and in test [2]. Besides, the max response was -9.73% in test [3], -6.71% in test [4] and 0.366% in test [5].
As for `OCc1cccnc1`, the max response in test [1] was -0.394%; in test [2] it was -2.02%; in test [3], 3.51%; in test [4], 3.27%. Also, the compound was classed as inactive in test [5].
On to `Nc1c(NC/C=C\COc2cc(CN3CCCCC3)ccn2)c(=O)c1=O`, for which the max response in test [1] was -21.7%; in test [2], -20.2%; in test [3] it was -11%; in test [5] it was 0.202%. Moreover, in test [4], the Potency was 23.1 µM (active).
With `CC1c2ccccc2CN1NC(=O)c1ccc(Cl)c(S(N)(=O)=O)c1` (configuration not stated), the max response in test [1] was -8.72%; in test [2] it was -4.92%; in test [3], 0.897%; in test [4] it was 8.25%; in test [5] it was 2.57%.
On to `OCCCc1ccccc1`, for which the max response in test [1] is -10.6%; in test [2], -4.71%; in test [3], -3%; in test [4], -4.85%. Moreover, the outcome in test [5] was inactive.
As to `C[C@]12CCC(=O)C=C1CC[C@@H]1[C@@H]2[C@@H](O)C[C@@]2(C)[C@H]1CC[C@]2(O)C(=O)COC(=O)CCC(=O)O`, the max response was -0.174% in test [1], 3.66% in test [2], -3.29% in test [3] and -0.87% in test [4]. Besides, the result in test [5] was inactive.
With `CCN1CCN(C(=O)N[C@@H](C(=O)N[C@@H]2C(=O)N3[C@@H]2SC(C)(C)[C@H]3C(=O)O)c2ccccc2)C(=O)C1=O`, the outcome in test [1], in test [3] and in test [6] was inactive. The max response in test [2] is -1.44%; in test [4] it was -9.16%; in test [5], 2.03%.
